Screening results (PubChem BioAssay)
PI5P4Ka inh = qHTS for Inhibitors of phosphatidylinositol 5-phosphate 4-kinase (PI5P4K); PI5P4Kalpha enzyme, ADP-Glo luminescence, 60 min; hits give low values; max response, %; hit rate 1.2% among 330,000; active means max response of -50% or lower; inconclusive means between -30% and -50%; inactive means -30% or higher; further: value at the top dose of about 77 µM
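Single end-point luminescence (ADP-Glo) quantified ADP from PI5P4Kalpha turnover; ATP 5 microM final, 1 h at RT, 0.1% CHAPS and 0.28 mM EGTA in HEPES pH 7.4.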
PLK1 PBD block = qHTS for Inhibitors of PLK1-PDB (polo-like kinase 1 - polo-box domain): Primary Screen | Serine/threonine-protein kinase PLK1 (Homo sapiens), P53350 | Plk1 PBD binding of FITC phosphopeptide, fluorescence polarization | Potency, µM, most hits filed as inhibitors | hit rate 2.8% among 360,000; further: series mostly up to about 57 µM; nearly all actives have a fitted effect of over 65% in size
JMJD2A Tudor inh = qHTS Assay for Inhibitors of JMJD2A-Tudor Domain; Lysine-specific demethylase 4A (Homo sapiens), O75164; AlphaScreen JMJD2A-Tudor / H3K4me3 peptide binding; Potency, µM (titrated, usually from 114 µM), usual class: inhibitors; hit rate 4.4% among 390,000; AID 504339, 2011; further: nearly all actives have a fitted effect of over 50% in size
GCN5L2 inh = qHTS Assay for Inhibitors of GCN5L2. Potency, µM (top dose mostly 58.9 µM), most hits filed as inhibitors. GCN5L2 HAT assay, ThioGlo1 CoA-SH fluorescence. Histone acetyltransferase KAT2A (Homo sapiens), Q92830. hit rate 0.21% among 390,000
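Fluorescence readout, Ex340nm/Em540nm: ThioGlo1 (50uM final) reacts with free CoA thiol released as 20nM GCN5L2 acetylates H3(1-25) peptide (75uM) using acetyl-CoA (70uM). Compound and enzyme sat 15 min beforehand; 20 min room-temperature reaction.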
HP1b chromo inh = HTS for Inhibitors of HP1-beta Chromodomain Interactions with Methylated Histone Tails | AID 540317, 2011 | hit rate 0.56% among 390,000 | AlphaScreen HP1-beta / biotin-H3K9me3 peptide binding | Potency, µM (doses to about 114 µM), most hits filed as inhibitors; further: nearly all actives have a fitted effect of over 70% in size
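HP1-beta protein (50 nM final) preincubated 30 min at room temperature with biotinylated H3(1-18)K9me3 peptide (50 nM) in PBS pH 7.4, 0.01% Tween-20, then compound added for 30 min. AlphaScreen streptavidin donor/nickel chelate acceptor beads (10 ug/mL final), 30 min dark, luminescence read.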
BAZ2B block = qHTS Assay for Inhibitors of BAZ2B | Potency, µM (top dose mostly 114 µM), most hits filed as inhibitors | AlphaScreen BAZ2B-H3K14Ac peptide displacement | hit rate 4.4% among 360,000 | AID 504333, 2011 | Bromodomain adjacent to zinc finger domain protein 2B (Homo sapiens), Q9UIF8; further: nearly all actives have a fitted effect of over 60% in size
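AlphaScreen displacement: compounds (up to 110uM) incubated 30 min at room temperature with a preformed 50 nM BAZ2B/50 nM biotinylated H3K14Ac peptide complex in PBS pH 7.4 with Tween-20. Donor and acceptor beads at 10 ug/mL final added, 20 min light-protected before reading.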
Numbers stand for hits; n = inactive; u = inconclusive; x = no result given; [ ] = another dose, or the depositor's remark. Most compounds without a hit are left out; they make up all but 7% or so of the library. Unless noted, the call rests on the fitted dose curve; in most records, active means well fitted curve in the direction sought with a large enough effect; inconclusive means small, poorly fitted or top-dose-only effect, or another doubt; inactive means no such curve, though single readings can be large; an effect the other way counts as inactive or inconclusive.

SMILES	PI5P4Ka inh	PLK1 PBD block	JMJD2A Tudor inh	GCN5L2 inh	HP1b chromo inh	BAZ2B block
Cc1ccc2nc(COc3cccc(NC(=O)COc4ccccc4F)c3)cc(=O)n2c1	x	x	n	n	n	n
COc1ccc(NC(=O)c2ccc3c(c2)NC(=O)CS3)cc1	n	n	56.2µM	n	n	n
Cc1ccc(/C=N/n2c(COc3ccccc3)n[nH]c2=S)o1	n	u	56µM	n	n	n
O=C(NC1CCCCC1)C(c1ccccc1F)n1c(=O)c(-c2ccco2)nc2ccccc21 (stereo unspecified)	-69	n	x	x	x	x
c1ccc(-c2nnc(NC3=NCCC3)o2)cc1	n	23.8µM	n	n	n	n
O=C(Cn1c(-c2cccs2)cc2ccccc21)N1CCN(c2ccccc2F)CC1	x	x	n	n	n	n
NOCC(=O)O	n	n	22µM	u	n	u
COc1cn(CC(=O)Nc2ccccc2)c(CN2CCCCC2)cc1=O	x	x	n	n	n	n
CN(C)/C=C/c1oc2ccc(O)cc2c1[N+](=O)[O-]	n	n	n	n	n	25.1µM
CN1CCC/C1=C1/C(=O)N(c2ccccc2)N=C1NC(=O)Nc1cccc(Cl)c1	u	3.8µM	20µM	n	n	n
COCCn1c(Cc2ccccc2)nnc1SC(C)C(=O)NC1CC1 (stereo unspecified)	n	n	n	n	n	n
COc1cccc(/C=C2\SC(=S)N(C(Cc3ccccc3)C(=O)O)C2=O)c1 (stereo unspecified)	n	33.6µM	n	n	n	u
CCCCNc1c(-c2ccc(SC(C)CC)c(OC)c2)nc2ccc(C)cn12 (stereo unspecified)	n	n	u	n	n	50µM
COc1cc(/C=C2\SC(=S)N(NS(=O)(=O)c3ccccc3)C2=O)cc(OC)c1OC	n	n	u	n	n	u
COc1ccc(/C=C(\NC(=O)c2ccccc2)C(=O)OC[C@@H]2CCC[N+]3(C)CCCCC23)cc1OC (stereo partly specified)	n	n	16µM	n	u	n
Cc1ccc(C)c(SCC(=O)NCc2ccco2)c1	n	n	n	n	n	n
O=c1c2ccccc2c(-c2n[nH]c(=S)o2)nn1Cc1ccccc1	-86	u	u	n	n	n
COc1ccccc1/C=C1/C(=O)ON=C1C	n	4.74µM	n	n	n	n
Oc1ccccc1/C=N/N1CCCCC1	n	n	n	n	n	x
CCc1cccc(C)c1NC(=O)CNCc1ccccc1	n	n	8.9µM	n	u	n
O=C(CCS(=O)(=O)c1ccccc1)Nc1nc2cc3c(cc2s1)OCO3	n	n	n	n	n	71µM
O=C(NC1CCCC1)C(c1ccncc1)N(Cc1ccccc1)C(=O)c1ccc(-c2ccccc2)[nH]1 (stereo unspecified)	n	n	u	n	n	45µM
Cc1cc(C)nc(SCC(=O)N/N=C/c2cccc([N+](=O)[O-])c2)n1	n	21µM	40µM	n	n	n
C[C@@H]1CN([C@@H](C)CO)C(=O)c2cc(NS(=O)(=O)c3ccc(F)cc3)ccc2O[C@@H](C)CCCCO[C@H]1CN(C)C(=O)NC1CCCCC1	n	n	x	x	x	x
CC1CCCC(C)N1C(=O)COC(=O)c1ccco1 (stereo unspecified)	n	n	n	n	n	x
SMILES	PI5P4Ka inh	PLK1 PBD block	JMJD2A Tudor inh	GCN5L2 inh	HP1b chromo inh	BAZ2B block
COc1ccc(CCNC(=O)CSc2ccc3nnc(CCNC(=O)c4ccc(C)cc4)n3n2)cc1OC	n	n	n	x	n	x
O=C(CN1CCCC1c1cccs1)Nc1cccc(S(=O)(=O)N2CCCC2)c1 (stereo unspecified)	n	n	n	n	n	n
O=C1C(=O)N(Cc2cccnc2)C(c2cccc(O)c2)/C1=C(\O)c1ccc2c(c1)OCCO2 (stereo unspecified)	n	n	n	n	n	u
CCCCN(C(=O)c1nn(C)c(=O)c2ccccc12)c1c(N)n(CC(C)C)c(=O)[nH]c1=O	n	n	n	n	n	n
COc1cc(C)ccc1OCCOc1cc(C)ccc1Cl	n	24µM	n[11.4 µM]	u	n	u
CC(=O)Oc1ccc(N2C(=O)C3C4C=CC(O4)C3C2=O)cc1 (stereo unspecified)	x	n	u	n	u	n
CC1(c2ccccc2Cl)NC(=O)N(CC(=O)Nc2ccc(N3CCOCC3)cc2)C1=O (stereo unspecified)	n	n	n	n	n	x
CC(=O)NCCNc1ncnc2ccc(-c3ccoc3)cc12	x	x	x	25.1µM	x	x
